Test results taken from the supplement of paper PMC6555819.

What was measured:
Assay in all cases: PBM binding z-score (relative to random genomic background probes); higher = stronger binding; sequences stand for … in GC…GCGATTGACAGCGTAGAATGAAGG
[1] = system: FXR:RXRa (NR concentration 270 nM, RXRa partner concentration 90 nM)
In short: (§1)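 Binding z-scores were set against random background probes. The data came from custom Agilent 4×180K protein-binding microarrays carrying double-stranded probes with 34-nt variable regions, incubated 1 h with ligand-free nuclear receptor dimers. Partner-specific antibodies detected binding, and scanned fluorescence was regression-normalized.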

[2] = system: LXRa:RXRa (NR concentration 270 nM, RXRa partner concentration 90 nM)
In short: as §1

[3] = system: LXRa homodimer (NR concentration 270 nM)
In short: as §1

[4] = system: LXRb:RXRa (NR concentration 270 nM, RXRa partner concentration 90 nM)
In short: as §1

[5] = system: LXRb homodimer (NR concentration 270 nM)
In short: as §1

[6] = system: PPARa:RXRa (NR concentration 270 nM, RXRa partner concentration 90 nM)
In short: as §1

[7] = system: PPARg:RXRa (NR concentration 180 nM, RXRa partner concentration 90 nM)
In short: as §1

[8] = system: PPARg:RXRa 270nM:90nM, anti-RXR (NR concentration 270 nM, RXRa partner concentration 90 nM)
In short: as §1

[9] = system: PPARg:RXRa 30nM:10nM, anti-RXR (NR concentration 30 nM, RXRa partner concentration 10 nM)
In short: as §1

[10] = system: PPARg:RXRa 90nM:30nM, anti-RXR (NR concentration 90 nM, RXRa partner concentration 30 nM)
In short: as §1

[11] = system: PPARg:RXRa DBDmut IVT, anti-RXR (DBD mutation: RXRa K156A/R161A, NR concentration 270 nM, RXRa partner concentration 90 nM)
In short: as §1

[12] = system: PPARg:RXRa IVT, anti-PPARg (NR concentration 270 nM, RXRa partner concentration 90 nM)
In short: as §1

[13] = system: PPARg DBDmut:RXRa IVT, anti-PPARg (DBD mutation: PPARg1 K132A/R137A, NR concentration 270 nM, RXRa partner concentration 90 nM)
In short: as §1

[14] = system: PPARg DBDmut IVT, anti-PPARg (DBD mutation: PPARg1 K132A/R137A, NR concentration 270 nM)
In short: as §1

[15] = system: PPARg homodimer (NR concentration 180 nM)
In short: as §1

[16] = system: PXR:RXRa (NR concentration 270 nM, RXRa partner concentration 90 nM)
In short: as §1

[17] = system: PXR homodimer (NR concentration 270 nM)
In short: as §1

[18] = system: RARa:RXR (NR concentration 270 nM, RXRa partner concentration 90 nM)
In short: as §1

[19] = system: RARa homodimer (NR concentration 270 nM)
In short: as §1

[20] = system: RARb:RXRa (NR concentration 270 nM, RXRa partner concentration 90 nM)
In short: as §1

Sequence	PBM binding z-score [1]	PBM binding z-score [2]	PBM binding z-score [3]	PBM binding z-score [4]	PBM binding z-score [5]	PBM binding z-score [6]	PBM binding z-score [7]	PBM binding z-score [8]	PBM binding z-score [9]	PBM binding z-score [10]	PBM binding z-score [11]	PBM binding z-score [12]	PBM binding z-score [13]	PBM binding z-score [14]	PBM binding z-score [15]	PBM binding z-score [16]	PBM binding z-score [17]	PBM binding z-score [18]	PBM binding z-score [19]	PBM binding z-score [20]
CCTACTGGGCAAAAGGTCATTGATTCCAATGCTC	4.38	5.09	3.89	4.36	0.466	5.57	10.4	9.29	9.17	9.67	2.57	5.1	-0.086	-0.781	3.07	4.91	1.5	5.73	1.77	4.35
CCAGACAGGTAAAAGGTAACTCAGTCTGGTACGC	-0.0774	0.12	-0.25	0.125	-0.535	2.14	3.01	3.82	2.27	3.94	0.377	0.821	-0.535	-0.566	0.614	0.265	0.0427	0.712	0.346	0.382
TCAGACAGGTGAAGGTAACGCAGGTACGCAGTCG	0.226	0.481	-0.607	0.397	-0.402	1.16	0.779	1.98	3.58	2.71	2.13	1.24	0.76	0.126	-0.401	0.411	-0.161	0.66	0.254	1.16
TCTTGTAGATCAAGCAGGTTAAGAACGCCTGAGT	0.558	0.44	-0.0745	0.534	-0.492	0.851	-0.197	1.21	2.6	1.7	1.42	0.613	-0.194	-0.44	-0.0997	0.399	0.197	0.48	-0.305	0.23
